Experiment [1] can be described thus: antimalarial activity against Dd2 strain (AID 2302;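 active means growth inhibition above 50% at the single 2 µM test dose, taken to imply half-maximal potency below 2 µM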;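 further: 0% = DMSO untreated growth and 100% = chloroquine plus artemisinin killed control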). Conditions: P. falciparum Dd2 in RBCs, LDH growth readout, 72 h; at 2 µM; hits give high values.
A short description of experiment [2]: HepG2 cytotoxicity, primary screen, cytotoxicity control for P. falciparum antimalarial project, cell-based, ATP luminescence (AID 2303;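 active means inhibition above 50%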;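 further: 0% = DMSO wells and 100% = digitonin-killed cells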). Conditions: HepG2 viability, 24-48 h, at 10 µM, hits give high values.
The target in experiment [3] is L-lactate dehydrogenase (Plasmodium falciparum (isolate CDC / Honduras)) (UniProt Q27743). Put plainly: PfLDH activity inhibition – cell lysate, 3D7 strain, counter-screen for P. falciparum growth inhibition project (AID 2304).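 Further: 0% = vehicle and 100% = reference inhibitor.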 The note with it: P. falciparum 3D7 crude extract, LDH APAD/NBT absorbance; at 2 µM; hits give high values.
Chain of L-lactate dehydrogenase (Plasmodium falciparum (isolate CDC / Honduras)) (Q27743 whole entry, looked up): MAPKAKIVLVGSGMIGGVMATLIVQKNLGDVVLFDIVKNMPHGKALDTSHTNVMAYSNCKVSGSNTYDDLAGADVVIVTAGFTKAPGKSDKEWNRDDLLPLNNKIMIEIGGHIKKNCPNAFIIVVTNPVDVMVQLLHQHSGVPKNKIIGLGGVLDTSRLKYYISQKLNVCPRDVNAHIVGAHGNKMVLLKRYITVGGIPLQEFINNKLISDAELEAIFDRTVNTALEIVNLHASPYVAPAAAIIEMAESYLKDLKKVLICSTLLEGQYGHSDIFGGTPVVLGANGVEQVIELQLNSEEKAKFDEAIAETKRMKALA
Experiment [4] can be described thus: inhibition of 3D7 malaria parasite growth – strain 3D7 (AID 2306).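 Further: 0% = DMSO wells and 100% = chloroquine plus artemisinin control wells.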 The note with it: P. falciparum 3D7 erythrocytic growth, LDH absorbance, 72 h; at 2 µM; hits give high values.
Experiment [5] deals with Calcium-dependent protein kinase 1 (Plasmodium falciparum (isolate 3D7)) (UniProt P62344). The experiment in a line: PfCDPK1 kinase inhibitors, biochemical, TCAMS library (AID 1159585; cut-off not given, nearly all actives have IC50 up to about 0.98 µM;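 further: inhibitors leave more ATP so luminescence rises with inhibition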). The note with it: recombinant PfCDPK1, Kinase-Glo ATP depletion luminescence.
Chain of Calcium-dependent protein kinase 1 (Plasmodium falciparum (isolate 3D7)) (P62344 whole entry, looked up): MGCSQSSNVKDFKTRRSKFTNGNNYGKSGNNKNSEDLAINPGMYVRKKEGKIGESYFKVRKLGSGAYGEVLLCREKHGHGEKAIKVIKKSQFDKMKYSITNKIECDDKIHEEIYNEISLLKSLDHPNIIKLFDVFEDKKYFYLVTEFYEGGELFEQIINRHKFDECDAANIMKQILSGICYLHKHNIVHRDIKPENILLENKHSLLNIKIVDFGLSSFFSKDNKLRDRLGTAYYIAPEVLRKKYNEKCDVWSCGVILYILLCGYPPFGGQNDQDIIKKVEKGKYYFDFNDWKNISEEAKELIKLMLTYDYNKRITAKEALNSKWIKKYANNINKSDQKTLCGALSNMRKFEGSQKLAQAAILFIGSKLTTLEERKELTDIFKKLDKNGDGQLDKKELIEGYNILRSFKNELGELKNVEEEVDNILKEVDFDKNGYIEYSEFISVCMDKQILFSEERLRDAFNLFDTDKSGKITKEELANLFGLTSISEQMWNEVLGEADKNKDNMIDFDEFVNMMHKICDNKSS
For experiment [6], the target named is Plasmodium falciparum protein kinase 6 (PK6, PF3D7_1337100) (UniProt Q8IDW1). Put plainly: PfPK6 kinase inhibitors, biochemical, TCAMS library (AID 1159586). Conditions: recombinant PfPK6, Kinase-Glo ATP depletion luminescence.
Chain of Plasmodium falciparum protein kinase 6 (PK6, PF3D7_1337100) (Q8IDW1 1-305): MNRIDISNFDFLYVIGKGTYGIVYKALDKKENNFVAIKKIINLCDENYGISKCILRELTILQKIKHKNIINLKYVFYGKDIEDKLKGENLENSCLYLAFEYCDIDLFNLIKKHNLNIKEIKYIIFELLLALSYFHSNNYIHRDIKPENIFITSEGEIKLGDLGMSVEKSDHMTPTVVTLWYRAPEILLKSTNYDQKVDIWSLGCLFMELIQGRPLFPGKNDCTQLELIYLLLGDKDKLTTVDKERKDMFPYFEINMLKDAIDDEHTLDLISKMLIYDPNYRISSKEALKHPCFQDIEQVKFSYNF
Experiment [7] concerns the target Protein kinase 7 (PK7), Plasmodium falciparum 3D7 (PF3D7_0213400) (UniProt Q7YTF7). Put plainly: inhibition of Plasmodium PK7 catalytic activity – biochemical, TCAMS antimalarial set, Kinase-Glo luminescence (AID 1159587). The note with it: recombinant PfPK7, Kinase-Glo ATP depletion luminescence.
The target of experiment [8] is Calcium-dependent protein kinase 4 (Plasmodium falciparum (isolate 3D7)) (UniProt Q8IBS5). Put plainly: PfCDPK4 kinase inhibitors, biochemical, TCAMS library (AID 1159588; cut-off not given, nearly all actives have IC50 up to about 0.91 µM). The note with it: recombinant PfCDPK4, Kinase-Glo ATP depletion luminescence.
Chain of Calcium-dependent protein kinase 4 (Plasmodium falciparum (isolate 3D7)) (Q8IBS5 whole entry, looked up): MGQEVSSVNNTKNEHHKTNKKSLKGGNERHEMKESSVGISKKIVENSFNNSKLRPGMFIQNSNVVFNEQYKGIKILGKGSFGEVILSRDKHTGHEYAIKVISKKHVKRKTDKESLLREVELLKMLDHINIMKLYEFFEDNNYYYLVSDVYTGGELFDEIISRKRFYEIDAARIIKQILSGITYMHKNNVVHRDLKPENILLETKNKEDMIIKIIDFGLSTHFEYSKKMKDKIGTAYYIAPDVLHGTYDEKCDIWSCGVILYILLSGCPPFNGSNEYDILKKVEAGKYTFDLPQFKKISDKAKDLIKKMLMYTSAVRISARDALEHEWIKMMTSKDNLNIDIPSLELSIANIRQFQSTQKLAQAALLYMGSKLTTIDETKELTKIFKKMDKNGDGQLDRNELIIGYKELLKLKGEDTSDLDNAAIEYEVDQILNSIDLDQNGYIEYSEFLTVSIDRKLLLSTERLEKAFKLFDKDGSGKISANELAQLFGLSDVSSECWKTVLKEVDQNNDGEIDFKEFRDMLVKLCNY

Unmarked numbers belong to inactive results. For part of these data: Results with a measured potency or affinity are listed apart. The source made the active and inactive calls. Unless noted, how the calls were made is not given here.

Chain of Protein kinase 7 (PK7), Plasmodium falciparum 3D7 (PF3D7_0213400) (Q7YTF7 1-343): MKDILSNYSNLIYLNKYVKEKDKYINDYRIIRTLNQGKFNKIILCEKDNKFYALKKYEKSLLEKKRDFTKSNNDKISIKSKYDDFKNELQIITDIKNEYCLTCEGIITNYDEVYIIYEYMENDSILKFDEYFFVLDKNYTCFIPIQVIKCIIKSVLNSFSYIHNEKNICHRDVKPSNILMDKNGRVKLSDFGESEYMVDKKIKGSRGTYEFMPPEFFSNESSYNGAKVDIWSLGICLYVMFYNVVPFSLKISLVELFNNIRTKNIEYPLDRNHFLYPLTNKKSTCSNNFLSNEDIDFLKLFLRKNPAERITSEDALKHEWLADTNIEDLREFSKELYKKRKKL

As to `Cc1cccc2[nH]c(-c3cccc(-c4ccc(NC(=O)c5cccc(C(N)=O)c5)cc4)c3)nc12`, the figures for the growth inhibition in experiment [1] and in experiment [4] were 61% (active) and 100% (active), respectively. Besides, the inhibition is 25% in experiment [2] and 4% in experiment [3]. The result in experiment [5], in experiment [6], in experiment [7] and in experiment [8] was inactive.
In the case of `Cc1nnsc1C(=O)Nc1cccc(-c2cccc(-c3nc4c(C)cccc4[nH]3)c2)c1`, the figures for the growth inhibition in experiment [1] and in experiment [4] were 80% (active) and 99% (active), respectively. Further, the inhibition in experiment [2] was 22%; in experiment [3], 4%. Also, the result in experiment [5], in experiment [6], in experiment [7] and in experiment [8] was inactive.
`Cc1nnc2c(NC(=O)NC3CCCC3)cc3cc(-c4ccc(CN(C)C)cc4)ccc3n12`: the growth inhibition in experiment [1] is 37%; in experiment [4], 100% (active). For the same compound, the inhibition is 100% (active) in experiment [2] and -2% in experiment [3]. Also, the outcome in experiment [5], in experiment [6], in experiment [7] and in experiment [8] was inactive.
Turning to `COC(=O)c1cccc(CNCc2ccc(-c3ccc(-c4nc5ccccc5[nH]4)s3)cc2)c1`, the figures for the growth inhibition in experiment [1] and in experiment [4] were 79% (active) and 100% (active), respectively. Moreover, the inhibition in experiment [2] was 20%; in experiment [3], 4%. For the same compound, the result in experiment [5], in experiment [6], in experiment [7] and in experiment [8] was inactive.
Take `Oc1ccc(CCNCCCCCCNCCc2ccc(Br)cc2)cc1O`: the growth inhibition was 5% in experiment [1] and 99% (active) in experiment [4]. Moreover, the inhibition was 2% in experiment [2] and -2% in experiment [3]. Also, the outcome in experiment [5], in experiment [6], in experiment [7] and in experiment [8] was inactive.
On to `CC(C)(C)Nc1cc(C(=O)N[C@@H](Cc2ccccc2)[C@H](O)CNC2CCOCC2)cc(N2CCCCS2(=O)=O)c1`, for which the growth inhibition in experiment [1] was 98% (active); in experiment [4] it was 99% (active). In addition, the inhibition in experiment [2] is -5%; in experiment [3], -1%. Besides, the result in experiment [5], in experiment [6], in experiment [7] and in experiment [8] was inactive.
`CCCC(C)N(Cc1ccc(C(C)(C)C)cc1)C(=O)c1ccc(OC)cc1` (centres undefined): the growth inhibition in experiment [1] is 98% (active); in experiment [4] it was 100% (active). The inhibition in experiment [2] was 7%; in experiment [3], -2%. The result in experiment [5], in experiment [6], in experiment [7] and in experiment [8] was inactive.
Turning to `CCN(CCCN1CCCCC1)c1nccc(Nc2ccc(Cl)cc2)n1`, the growth inhibition in experiment [1] is 63% (active); in experiment [4], 89% (active). For the same compound, the inhibition in experiment [2] is 19%; in experiment [3], -1%. Moreover, the outcome in experiment [5], in experiment [6], in experiment [7] and in experiment [8] was inactive.
`COc1ccccc1C1CCN(C2CCC(NC(=O)/C=C/c3cc(C(F)(F)F)ccc3F)CC2)CC1` (centres undefined): the growth inhibition in experiment [1] is 32%; in experiment [4], 97% (active). Further, the figures for the inhibition in experiment [2] and in experiment [3] were 39% and -3%, respectively. Also, the outcome in experiment [5], in experiment [6], in experiment [7] and in experiment [8] was inactive.
Consider `c1ccc(CCNCc2ccc(-c3ccc(CNc4ccc5ncccc5c4)cc3)cc2)cc1`, for which the growth inhibition was 27% in experiment [1] and 96% (active) in experiment [4]. Further, the inhibition was 36% in experiment [2] and -1% in experiment [3]. Further, the outcome in experiment [5], in experiment [6], in experiment [7] and in experiment [8] was inactive.
With `CCc1ccc(N2C(N)=NC(N)=NC2(C)C)cc1`, the results for the growth inhibition in experiment [1] and in experiment [4] were -1% and 94% (active), respectively. For the same compound, the inhibition in experiment [2] was 51% (active); in experiment [3], -2%. Further, the outcome in experiment [5], in experiment [6], in experiment [7] and in experiment [8] was inactive.
Turning to `O=C(Nc1cccc(-c2ccc(-c3nc4ccccc4[nH]3)cc2)c1)Nc1ccc2c(c1)OCO2`, the growth inhibition in experiment [1] was 8%; in experiment [4], 90% (active). Further, the inhibition in experiment [2] was 20%; in experiment [3], -1%. In addition, the outcome in experiment [5], in experiment [6], in experiment [7] and in experiment [8] was inactive.
`Clc1ccc(CNc2ccnc(NCCc3coc4ccccc34)n2)c(Cl)c1`: the growth inhibition in experiment [1] is 39%; in experiment [4], 86% (active). In addition, the inhibition was 26% in experiment [2] and -3% in experiment [3]. Further, the outcome in experiment [5], in experiment [6], in experiment [7] and in experiment [8] was inactive.
On to `CCN(CC)S(=O)(=O)c1ccc(C(=O)Oc2ccccc2N(Cc2ccc(OC)cc2)C2=NS(=O)(=O)c3ccccc32)cc1`, for which the growth inhibition in experiment [1] is 63% (active); in experiment [4] it was 98% (active). Also, the figures for the inhibition in experiment [2] and in experiment [3] were 0% and -3%, respectively. Also, the outcome in experiment [5], in experiment [6], in experiment [7] and in experiment [8] was inactive.
Consider `Cc1cccc2[nH]c(-c3ccc(-c4ccc(NC(=O)Nc5cccc(C#N)c5)cc4)s3)nc12`, for which the growth inhibition in experiment [1] was 100% (active); in experiment [4] it was 101% (active). Besides, the inhibition was 33% in experiment [2] and -6% in experiment [3]. Besides, the outcome in experiment [5], in experiment [6], in experiment [7] and in experiment [8] was inactive.
In the case of `CC(Oc1c(C2CCN(CCCCNC(=O)c3ccc(-c4ccc(Cl)cc4)cc3)CC2)ccc2c1CCCC2)C(N)=O` (centres undefined), the growth inhibition was 16% in experiment [1] and 99% (active) in experiment [4]. Besides, the inhibition is 100% (active) in experiment [2] and 3% in experiment [3]. The result in experiment [5], in experiment [6], in experiment [7] and in experiment [8] was inactive.
In the case of `O=C(NCC1CC1)C1CCN(C(c2ccc(Cl)cc2)c2ccc(Cl)cc2)CC1`, the growth inhibition is 95% (active) in experiment [1] and 99% (active) in experiment [4]. The inhibition was 3% in experiment [2] and 1% in experiment [3]. For the same compound, the outcome in experiment [5], in experiment [6], in experiment [7] and in experiment [8] was inactive.
Turning to `Cc1[nH]c(C)c(-c2cc3ccccc3o2)c(=O)c1Cl`, the growth inhibition is 13% in experiment [1] and 92% (active) in experiment [4]. For the same compound, the inhibition in experiment [2] is 1%; in experiment [3] it was -2%. Further, the result in experiment [5], in experiment [6], in experiment [7] and in experiment [8] was inactive.

The record behind these values is PubChem BioAssay.
